Measured values taken from PubChem BioAssay (EPA / NIEHS).
Inconclusive results are not listed. Activity calls are given as the source filed them. Rule for the calls, unless noted: active = hit-call score of the fitted dose curve at least 0.9, where 1 is the maximum; inactive = score below 0.9.

Experiments:
[1] = molecular target: Nuclear respiratory factor 1 (Homo sapiens) (UniProt Q16656); assay: ATG_NRF1_CIS: Attagene CIS-FACTORIAL HepG2 Assay for human Nuclear Respiratory Factor 1 (NRF1) Orphan Gene (AID 2282987); conditions: HepG2 NRF1 cis-element reporter, Attagene multiplex; actives raise or lower the signal
Nuclear respiratory factor 1 (Homo sapiens), sequence (Q16656 whole entry, looked up): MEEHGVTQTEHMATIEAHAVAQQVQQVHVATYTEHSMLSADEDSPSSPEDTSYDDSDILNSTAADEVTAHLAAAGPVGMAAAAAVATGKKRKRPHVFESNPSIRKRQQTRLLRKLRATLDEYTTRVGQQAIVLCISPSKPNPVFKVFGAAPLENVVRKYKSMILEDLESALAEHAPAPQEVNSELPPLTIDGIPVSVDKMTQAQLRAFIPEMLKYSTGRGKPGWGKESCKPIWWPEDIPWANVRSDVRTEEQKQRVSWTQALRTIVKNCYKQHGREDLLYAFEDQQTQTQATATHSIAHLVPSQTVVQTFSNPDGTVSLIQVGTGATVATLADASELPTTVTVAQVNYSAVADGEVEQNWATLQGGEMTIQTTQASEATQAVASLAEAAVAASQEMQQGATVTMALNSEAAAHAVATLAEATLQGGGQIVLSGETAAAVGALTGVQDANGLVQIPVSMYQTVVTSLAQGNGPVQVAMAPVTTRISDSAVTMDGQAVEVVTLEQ
Method in brief: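 Multiplexed cis-reporter assay, HepG2 cells, 24 h treatment. Total RNA → oligo(dT) RT → PCR with reporter-specific primers → 6-FAM primer extension → HpaI cut → CE. Bidirectional fit vs DMSO.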

[2] = ATG_NFI_CIS: Attagene CIS-FACTORIAL HepG2 Assay for human Nuclear Factor I (NFI) (AID 2282989); conditions: HepG2 cis-regulatory reporter, NFI response element transcription; actives raise or lower the signal
Method in brief: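 HepG2, transient MRTU, 24 h exposure; RNA→cDNA→PCR→FAM label→HpaI→CE fluorescence. Bidirectional fit, DMSO = baseline.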

[3] = molecular target: Myc proto-oncogene protein (Homo sapiens) (UniProt P01106); assay: ATG_Myc_CIS: Attagene CIS-FACTORIAL HepG2 Assay for human Myelocytomatosis (Myc) Proto-Oncogene Transcription Factor (AID 2282990); conditions: HepG2, Attagene cis-reporter transcription factor activity; actives raise or lower the signal
Myc proto-oncogene protein (Homo sapiens), sequence (P01106 whole entry, looked up): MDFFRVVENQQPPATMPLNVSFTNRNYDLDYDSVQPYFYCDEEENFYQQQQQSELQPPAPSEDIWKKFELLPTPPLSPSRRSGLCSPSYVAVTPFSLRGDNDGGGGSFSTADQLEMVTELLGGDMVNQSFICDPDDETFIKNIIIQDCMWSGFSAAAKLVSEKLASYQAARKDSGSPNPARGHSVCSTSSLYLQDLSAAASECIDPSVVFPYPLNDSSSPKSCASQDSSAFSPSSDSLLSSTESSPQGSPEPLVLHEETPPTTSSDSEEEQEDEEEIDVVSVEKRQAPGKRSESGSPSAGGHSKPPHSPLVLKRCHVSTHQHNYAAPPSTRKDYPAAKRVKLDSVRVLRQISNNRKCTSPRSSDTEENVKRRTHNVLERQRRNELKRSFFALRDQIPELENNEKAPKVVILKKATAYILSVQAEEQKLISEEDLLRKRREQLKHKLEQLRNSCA
Method in brief: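 Cells of the HepG2 human liver line bear multiple cis-driven reporter transcription units. Reporter mRNA after 24 h exposure is reverse-transcribed, amplified, labelled and resolved by capillary electrophoresis, with gain- or loss-of-signal fitting relative to DMSO.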

[4] = ATG_NRF2_ARE_CIS: Attagene CIS-FACTORIAL HepG2 Assay for human Nuclear Factor Erythroid 2 Related Factor 2 (NFR2) response to Antioxidant Response Elements (ARE) (AID 2282992); conditions: HepG2 Attagene ARE/NRF2 reporter, transcription factor activity; actives raise or lower the signal;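 for AC50: reporter mRNA level measured by RT-PCR and capillary electrophoresis fluorescence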
Method in brief: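 Transient MRTU transfection of HepG2; 24 h compound exposure; TriZol RNA, RT with oligo(dT), PCR, 6-FAM primer extension, HpaI cut, CE. Bidirectional fit vs DMSO.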

[5] = ATG_Oct_MLP_CIS: Attagene CIS-FACTORIAL HepG2 Assay for human Octamer-Binding Transcription Factor (Oct) (AID 2282993); conditions: HepG2 Attagene cis-factorial Oct reporter, mRNA; actives raise or lower the signal
Method in brief: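 Multiplexed cis-reporter assay in human liver HepG2 cells, 24 h incubation. Reporter RNA amplified and labelled, then resolved by capillary electrophoresis; DMSO serves as negative control and baseline.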

[6] = molecular target: Cellular tumor antigen p53 (Homo sapiens) (UniProt P04637); assay: ATG_p53_CIS: Attagene CIS-FACTORIAL HepG2 Assay for human p53 Transcription Factor (AID 2282994); conditions: HepG2 p53 cis-element reporter, Attagene mRNA; actives raise or lower the signal
Cellular tumor antigen p53 (Homo sapiens), sequence (P04637 whole entry, looked up): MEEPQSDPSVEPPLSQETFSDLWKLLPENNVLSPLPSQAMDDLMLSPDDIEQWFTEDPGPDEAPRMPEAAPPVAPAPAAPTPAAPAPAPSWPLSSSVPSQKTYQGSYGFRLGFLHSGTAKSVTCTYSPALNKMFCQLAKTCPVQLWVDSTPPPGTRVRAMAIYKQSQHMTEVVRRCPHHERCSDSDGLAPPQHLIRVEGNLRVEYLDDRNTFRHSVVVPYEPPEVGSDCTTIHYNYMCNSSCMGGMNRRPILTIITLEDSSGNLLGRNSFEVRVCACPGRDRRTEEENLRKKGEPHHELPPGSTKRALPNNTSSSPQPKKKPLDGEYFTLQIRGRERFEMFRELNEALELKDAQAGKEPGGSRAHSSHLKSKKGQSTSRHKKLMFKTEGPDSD
Method in brief: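 HepG2, transient MRTU transfection (cis promoter elements, endogenous TFs); 24 h dosing; RNA isolation, RT-PCR, 6-FAM primer extension, HpaI digest, CE fluorescence; bidirectional fit vs DMSO.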

[7] = molecular target: human Peroxisome Proliferator-activated Receptor delta (PPARd), PPARD (gene 5467) (UniProt Q03181); assay: ATG_PPARd_TRANS: Attagene TRANS-FACTORIAL HepG2 Assay for human Peroxisome Proliferator-activated Receptor delta (PPARd) (AID 2283002; active = hit-call score of the fitted dose curve at least 0.9, where 1 is the maximum)
human Peroxisome Proliferator-activated Receptor delta (PPARd), PPARD (gene 5467), sequence (Q03181 whole entry, looked up): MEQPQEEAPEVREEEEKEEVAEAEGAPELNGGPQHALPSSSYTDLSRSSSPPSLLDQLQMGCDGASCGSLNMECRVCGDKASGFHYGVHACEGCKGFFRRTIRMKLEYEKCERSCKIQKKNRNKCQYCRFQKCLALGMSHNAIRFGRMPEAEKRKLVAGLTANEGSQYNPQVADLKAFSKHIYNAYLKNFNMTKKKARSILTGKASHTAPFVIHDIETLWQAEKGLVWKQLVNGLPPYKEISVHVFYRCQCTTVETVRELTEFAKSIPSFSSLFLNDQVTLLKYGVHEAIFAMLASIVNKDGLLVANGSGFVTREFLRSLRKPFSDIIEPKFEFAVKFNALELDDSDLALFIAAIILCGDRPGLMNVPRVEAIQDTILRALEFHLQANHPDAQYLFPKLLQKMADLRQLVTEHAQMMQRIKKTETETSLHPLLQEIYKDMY
Method in brief: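 Cell-based TRANS reporter: HepG2, transient MRTU transfection, 24 h exposure. Readout = reporter mRNA (RT-PCR/CE, 6-FAM). Gain-of-signal fit vs DMSO control.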

[8] = molecular target: human Retinoic Acid Receptor beta (RARb), RARB (gene 5915) (UniProt P10826); assay: ATG_RARb_TRANS: Attagene TRANS-FACTORIAL HepG2 Assay for human Retinoic Acid Receptor beta (AID 2283004; active = hit-call score of the fitted dose curve at least 0.9, where 1 is the maximum)
human Retinoic Acid Receptor beta (RARb), RARB (gene 5915), sequence (P10826 whole entry, looked up, the tested form may be a part): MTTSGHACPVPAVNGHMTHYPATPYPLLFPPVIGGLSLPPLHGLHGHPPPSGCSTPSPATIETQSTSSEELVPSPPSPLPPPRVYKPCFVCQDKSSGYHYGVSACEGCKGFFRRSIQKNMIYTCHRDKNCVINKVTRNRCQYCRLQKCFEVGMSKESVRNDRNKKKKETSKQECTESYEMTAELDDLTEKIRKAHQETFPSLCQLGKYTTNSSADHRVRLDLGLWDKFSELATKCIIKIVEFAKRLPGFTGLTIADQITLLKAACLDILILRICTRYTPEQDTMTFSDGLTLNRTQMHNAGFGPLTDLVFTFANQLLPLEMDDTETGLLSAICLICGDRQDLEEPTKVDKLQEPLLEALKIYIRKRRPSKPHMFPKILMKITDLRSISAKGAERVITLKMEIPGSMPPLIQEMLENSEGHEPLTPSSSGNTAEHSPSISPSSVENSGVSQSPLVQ
Method in brief: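 HepG2 cells transiently transfected with multiplexed GAL4-UAS reporter units expressing chimeric NR–Gal4 fusions; 24 h compound exposure. Reporter mRNA quantified by RT-PCR, 6-FAM labelling, HpaI digestion and capillary electrophoresis; gain-of-signal fitted against DMSO baseline.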

[9] = molecular target: Peroxisome proliferator-activated receptor gamma (Homo sapiens) (UniProt P37231); assay: ATG_PPARg_TRANS: Attagene TRANS-FACTORIAL HepG2 Assay for human Peroxisome Proliferator-activated Receptor-gamma (PPARg) (AID 2283007; active = hit-call score of the fitted dose curve at least 0.9, where 1 is the maximum)
Peroxisome proliferator-activated receptor gamma (Homo sapiens), sequence (P37231 whole entry, looked up, the tested form may be a part): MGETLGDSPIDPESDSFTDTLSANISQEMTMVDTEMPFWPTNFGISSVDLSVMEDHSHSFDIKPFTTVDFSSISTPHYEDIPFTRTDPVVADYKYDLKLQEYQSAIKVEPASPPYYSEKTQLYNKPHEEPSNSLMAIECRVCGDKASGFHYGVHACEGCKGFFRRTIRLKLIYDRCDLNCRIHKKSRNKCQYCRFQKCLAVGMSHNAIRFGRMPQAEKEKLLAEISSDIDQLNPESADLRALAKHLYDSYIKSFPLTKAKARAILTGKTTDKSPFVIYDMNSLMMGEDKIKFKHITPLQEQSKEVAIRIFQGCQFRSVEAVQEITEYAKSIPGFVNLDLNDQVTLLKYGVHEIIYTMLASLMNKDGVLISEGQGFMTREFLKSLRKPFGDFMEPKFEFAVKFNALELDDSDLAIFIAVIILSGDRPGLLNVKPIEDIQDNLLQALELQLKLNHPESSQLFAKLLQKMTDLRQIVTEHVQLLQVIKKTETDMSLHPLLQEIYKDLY
Method in brief: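 Transient transfection of HepG2 with GAL4-UAS-driven reporter units; chemical dosing 24 h; total RNA → oligo(dT) RT → PCR with reporter primers → 6-FAM primer extension → HpaI digest 2 h 37 C → capillary electrophoresis. Positive direction vs DMSO.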

[10] = ATG_NF_kB_CIS: Attagene CIS-FACTORIAL HepG2 Assay for human Nuclear Factor Kappa B (NF-kB) (AID 2282991); conditions: HepG2 Attagene cis-factorial NF-kB reporter mRNA; actives raise or lower the signal
Method in brief: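 Transient MRTU transfection of human HepG2 liver cells → 24 h chemical exposure → total RNA, oligo(dT) RT → PCR, 6-FAM primer extension, HpaI digest 2 h 37 C → CE fragment analysis. Bidirectional fitting, DMSO negative control.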

[11] = molecular target: Nuclear receptor subfamily 1 group I member 2 (Homo sapiens) (UniProt O75469); assay: ATG_PXR_TRANS: Attagene TRANS-FACTORIAL HepG2 Assay for human Pregnane X Receptor (PXR) (AID 2283008; active = hit-call score of the fitted dose curve at least 0.9, where 1 is the maximum)
Nuclear receptor subfamily 1 group I member 2 (Homo sapiens), sequence (O75469 whole entry, looked up, the tested form may be a part): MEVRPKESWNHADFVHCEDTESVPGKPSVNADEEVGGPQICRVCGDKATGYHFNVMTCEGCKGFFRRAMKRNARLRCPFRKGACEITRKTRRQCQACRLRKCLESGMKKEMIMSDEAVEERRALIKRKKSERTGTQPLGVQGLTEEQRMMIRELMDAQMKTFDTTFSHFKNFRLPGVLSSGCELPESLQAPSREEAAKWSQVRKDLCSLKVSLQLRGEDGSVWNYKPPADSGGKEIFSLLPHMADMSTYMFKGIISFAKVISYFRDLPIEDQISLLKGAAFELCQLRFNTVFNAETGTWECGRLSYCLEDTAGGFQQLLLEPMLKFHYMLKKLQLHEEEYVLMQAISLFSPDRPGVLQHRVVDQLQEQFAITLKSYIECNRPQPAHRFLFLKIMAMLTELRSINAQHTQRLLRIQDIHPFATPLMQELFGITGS
Method in brief: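 Read-out is fluorescence of labelled reporter cDNA fragments separated by capillary electrophoresis after RT-PCR and HpaI digestion. Source: HepG2 cells carrying PXR-GAL4/UAS reporter constructs, treated 24 h; activity fitted upward relative to DMSO.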

[12] = BSK_3C_TissueFactor: BioMAP Diversity Plus: 3C Assay for Tissue Factor Biomarker Activity (AID 2282997); conditions: BioMAP 3C HUVEC, tissue factor biomarker readout; actives raise or lower the signal
Method in brief: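 Primary human umbilical vein endothelial cells in the 3C system were exposed to test chemical for 24 h, then Tissue Factor measured by ELISA. Activity was fitted bidirectionally against DMSO as negative control and baseline.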

[13] = BSK_3C_uPAR: BioMAP Diversity Plus: 3C Assay for Urokinase-type plasminogen activator receptor (uPAR) Biomarker Activity (AID 2282998); conditions: BioMAP 3C HUVEC, uPAR biomarker ELISA; actives raise or lower the signal
Method in brief: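 Dose primary human umbilical vein endothelial cells, incubate 24 h, measure cell-surface uPAR by ELISA, then fit the signal in both directions against the DMSO negative control.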

[14] = BSK_3C_VCAM1: BioMAP Diversity Plus: 3C Assay for Vascular cell adhesion molecule 1 (VCAM1) Biomarker Activity (AID 2282999); conditions: BioMAP 3C HUVEC, VCAM1 ELISA, cytokine-stimulated; actives raise or lower the signal
Method in brief: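 Endothelial cells from human umbilical vein are treated with test chemical. At 24 h, VCAM-1 is measured by ELISA, and responses in either direction are fitted relative to DMSO.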

[15] = BSK_4H_Eotaxin3: BioMAP Diversity Plus: 4H Assay for Eotaxin 3 Biomarker Activity (AID 2283000); conditions: primary human endothelial cells (HUVEC); actives raise or lower the signal
Method in brief: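 HUVEC, 24 h post-dose, ELISA for Eotaxin-3/CCL26. Gain or loss of signal fitted bidirectionally vs DMSO baseline.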

[16] = read-out: Intercellular Adhesion Molecule 1 (ICAM1), ICAM1 (gene 3383); assay: BSK_3C_ICAM1: BioMAP Diversity Plus: 3C Assay for Intercellular Adhesion Molecule 1 (ICAM1) Biomarker Activity (AID 2283003); conditions: primary human endothelial cells (HUVEC); actives raise or lower the signal
Method in brief: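 Primary human umbilical vein endothelial cells in the BioMAP 3C system were exposed to chemicals for 24 h, then ICAM-1 was quantified by ELISA. Activity was fitted bidirectionally against the DMSO negative control baseline.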

[17] = BSK_3C_Proliferation: Cell Proliferation Assessment in the BioMAP Diversity Plus: 3C Assay (AID 2283006); conditions: primary human endothelial cells (HUVEC);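 for AC50: potency may reflect either rise or fall in cell number versus DMSO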
Method in brief: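 Human umbilical vein endothelial cells were grown sub-confluent and exposed to chemical for 48 h, then fixed with 10% TCA and stained with 0.1% sulforhodamine B; absorbance at 560 nm gave relative cell number, fitted bidirectionally against DMSO baseline.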

[18] = molecular target: Retinoic acid receptor alpha (Homo sapiens) (UniProt P10276); assay: ATG_RARa_TRANS: Attagene TRANS-FACTORIAL HepG2 Assay for human Retinoic Acid Receptor alpha (RARa) (AID 2283005; active = hit-call score of the fitted dose curve at least 0.9, where 1 is the maximum)
Retinoic acid receptor alpha (Homo sapiens), sequence (P10276 whole entry, looked up, the tested form may be a part): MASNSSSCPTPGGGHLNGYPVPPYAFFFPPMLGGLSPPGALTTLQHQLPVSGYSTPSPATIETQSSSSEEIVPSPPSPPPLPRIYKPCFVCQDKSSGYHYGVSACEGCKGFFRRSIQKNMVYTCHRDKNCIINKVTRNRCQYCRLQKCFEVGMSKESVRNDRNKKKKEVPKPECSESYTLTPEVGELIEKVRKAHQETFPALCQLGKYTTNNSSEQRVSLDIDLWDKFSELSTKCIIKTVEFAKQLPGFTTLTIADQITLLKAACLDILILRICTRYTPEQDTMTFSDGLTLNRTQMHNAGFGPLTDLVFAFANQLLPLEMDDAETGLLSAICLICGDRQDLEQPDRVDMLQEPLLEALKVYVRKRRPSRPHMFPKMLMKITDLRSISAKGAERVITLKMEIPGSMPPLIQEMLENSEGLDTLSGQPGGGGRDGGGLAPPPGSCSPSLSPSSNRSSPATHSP
Method in brief: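 Reporter transcripts, measured by RT-PCR with fluorescent labeling and capillary electrophoresis after 24 h dosing, reflect activity of an exogenous human RARa–GAL4 fusion in transiently transfected HepG2. Fitted for increase relative to DMSO.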

[19] = molecular target: human Retinoic Acid Receptor gamma (RARg), RARG (gene 5916) (UniProt P13631); assay: ATG_RARg_TRANS: Attagene TRANS-FACTORIAL HepG2 Assay for human Retinoic Acid Receptor gamma (RARg) (AID 2283009; active = hit-call score of the fitted dose curve at least 0.9, where 1 is the maximum;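 for AC50: AC50 is for reporter induction above DMSO meaning RARg activation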)
human Retinoic Acid Receptor gamma (RARg), RARG (gene 5916), sequence (P13631 whole entry, looked up, the tested form may be a part): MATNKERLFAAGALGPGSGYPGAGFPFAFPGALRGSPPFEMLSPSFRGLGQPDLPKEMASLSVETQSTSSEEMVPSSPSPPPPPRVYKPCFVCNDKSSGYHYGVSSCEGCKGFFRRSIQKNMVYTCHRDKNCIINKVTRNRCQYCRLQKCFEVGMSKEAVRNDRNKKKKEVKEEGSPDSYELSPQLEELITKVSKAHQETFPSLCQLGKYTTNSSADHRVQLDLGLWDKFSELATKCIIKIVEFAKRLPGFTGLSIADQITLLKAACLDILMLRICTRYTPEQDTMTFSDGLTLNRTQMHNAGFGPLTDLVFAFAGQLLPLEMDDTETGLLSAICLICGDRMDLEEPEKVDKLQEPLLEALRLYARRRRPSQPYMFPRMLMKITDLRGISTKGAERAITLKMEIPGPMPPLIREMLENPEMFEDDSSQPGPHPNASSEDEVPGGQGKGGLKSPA
Method in brief: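 HepG2 cells transiently transfected with multiplexed reporter units expressing chimeric RARg-GAL4 and GAL4-UAS-driven reporters; 24 h compound exposure. Reporter mRNA quantified by RT-PCR with fluorescent labelling and capillary electrophoresis; gain-of-signal fitted relative to DMSO baseline.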

[20] = molecular target: human Peroxisome Proliferator-activated Receptor alpha (PPARa), PPARA (gene 5465) (UniProt Q07869); assay: ATG_PPARa_TRANS: Attagene TRANS-FACTORIAL HepG2 Assay for human Peroxisome Proliferator-activated Receptor alpha (PPARa) (AID 2283001; active = hit-call score of the fitted dose curve at least 0.9, where 1 is the maximum)
human Peroxisome Proliferator-activated Receptor alpha (PPARa), PPARA (gene 5465), sequence (Q07869 whole entry, looked up, the tested form may be a part): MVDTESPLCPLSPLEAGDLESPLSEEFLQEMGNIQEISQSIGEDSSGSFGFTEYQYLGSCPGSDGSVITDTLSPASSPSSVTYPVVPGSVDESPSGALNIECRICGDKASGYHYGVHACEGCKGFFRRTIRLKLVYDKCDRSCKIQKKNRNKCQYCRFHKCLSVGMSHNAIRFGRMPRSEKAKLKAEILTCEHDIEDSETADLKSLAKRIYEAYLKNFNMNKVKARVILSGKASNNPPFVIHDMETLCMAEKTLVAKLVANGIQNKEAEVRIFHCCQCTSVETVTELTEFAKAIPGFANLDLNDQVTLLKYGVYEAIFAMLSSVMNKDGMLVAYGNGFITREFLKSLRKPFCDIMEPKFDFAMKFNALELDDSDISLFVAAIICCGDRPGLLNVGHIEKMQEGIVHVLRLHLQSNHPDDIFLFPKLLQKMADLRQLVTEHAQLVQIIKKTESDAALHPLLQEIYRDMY
Method in brief: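 Reporter transcripts from GAL4-UAS units in transfected HepG2 were quantified 24 h after dosing. Detection used reverse transcription, PCR, fluorescent primer extension and capillary electrophoresis, with DMSO as baseline.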

Measured: AC50

CC(O)C#N (stereo not given)
inactive: [1] | [2] | [3] | [4] | [5] | [6] | [7] | [8] | [9]

Clc1ccc(Oc2ccccc2)cc1
inactive: [1] | [2] | [3] | [10] | [5] | [6] | [7] | [8] | [9] | [11]

COCCOCCO
inactive: [1] | [2] | [3] | [10] | [5] | [12] | [13] | [14] | [15] | [16] | [17]

Oc1ccccc1Br
inactive: [1] | [2] | [3] | [10] | [5] | [6] | [11]

CO/N=C(/C(=O)OC)c1ccccc1COc1ccccc1C
active: [4] 3.96 µM | [5] 21.9 µM | [11] 4.28 µM
inactive: [1] | [2] | [3] | [6] | [7] | [8] | [18] | [19]

CCCCc1ccc(O)cc1
active: [9] 57.1 µM
inactive: [1] | [2] | [3] | [10] | [5] | [20] | [7] | [8] | [11] | [19]

COP(=O)(CCC(=O)NCO)OC
not listed: [8] | [10] | [11] | [15] | [18] | [19] | [20]
inactive: all other assays above

c1ccc2c(c1)sc1ccccc12
not listed: [6] | [7] | [8] | [10] | [18] | [20]
inactive: all other assays above

CC(O)C(F)(F)C(F)(F)F (stereo not given)
not listed: [6] | [7] | [10] | [19]
inactive: all other assays above

O=C(CBr)OCc1ccccc1
inactive: [1] | [2] | [3] | [5] | [6] | [7] | [9]
active: [4] 67.8 µM

CCCCOCCOP(=O)(OCCOCCCC)OCCOCCCC
active: [9] 58.7 µM
not listed: [6] | [10]
inactive: all other assays above

CSC(C)(C)C=NO
not listed: [6] | [8] | [9] | [10] | [11] | [18] | [19]
inactive: all other assays above

O=C(O)CF
inactive: [1] | [2] | [3] | [5]

Cc1c([N+](=O)[O-])cc2c(c1[N+](=O)[O-])C(C)(C)CC2(C)C
active: [3] 3.03 µM | [12] 3.62 µM | [13] 0.87 µM | [15] 2.15 µM | [17] 2.4 µM | [11] 0.862 µM | [19] 2.08 µM
not listed: [4] | [6] | [10] | [20]
inactive: all other assays above

O=C(O)C(Cl)Cl
not listed: [6] | [8] | [10] | [11] | [15] | [18] | [19] | [20]
inactive: all other assays above

CCOP(=S)(S)OCC
active: [17] 20.9 µM
not listed: [4] | [6] | [8] | [10] | [18] | [19] | [20]
inactive: all other assays above

O=NN1CCCC1
inactive: [1] | [2] | [3] | [4] | [5] | [7] | [9] | [11] | [19]

C/C(=N\NC(=O)Nc1cc(F)cc(F)c1)c1ncccc1C(=O)O
inactive: [1] | [2] | [3] | [5] | [6] | [20] | [9] | [11]

CC(C)Nc1ccc(Nc2ccccc2)cc1
active: [12] 8.11 µM | [13] 13.2 µM | [14] 8.53 µM | [16] 17.4 µM | [17] 1.82 µM | [9] 23.9 µM | [11] 2.71 µM
not listed: [4] | [6] | [7] | [10] | [15]
inactive: all other assays above

CC(Cl)(Cl)C(=O)O
not listed: [6] | [7] | [8] | [10] | [15] | [18] | [19] | [20]
inactive: all other assays above

ClC(Cl)(Cl)c1ccccc1
inactive: [1] | [2] | [3] | [5] | [12] | [13] | [14] | [7] | [16] | [17]
